Experiment [1] in a line: NCI Yeast Anticancer Drug Screen. Data for the rad50 strain (AID 155).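 Further: 0% = growth of vehicle-only cultures of the same strain.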 Conditions: S. cerevisiae rad50 strain growth inhibition; at 50.0 µM; stronger effect = higher value. The procedure, abridged:
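Cells are treated with compound, grown, and their growth is then scored against vehicle-only cultures of the same repair-deficient yeast strain.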

Experiment [2] in a line: NCI Yeast Anticancer Drug Screen. Data for the mec2-1 strain (AID 157). Conditions: S. cerevisiae mec2-1 strain, at 50.0 µM, stronger effect = higher value. The procedure, abridged: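 Growth inhibition is read against vehicle-treated controls after compound exposure of the mec2-1 yeast strain, which is defective in DNA damage repair or cell cycle control.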
Experiment [3] in a line: NCI Yeast Anticancer Drug Screen. Data for the sgs1 mgt1 strain (AID 161).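 Further: 0% = growth of cultures given vehicle only.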 Conditions: S. cerevisiae sgs1 mgt1 strain, at 50.0 µM, stronger effect = higher value. The method, boiled down: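 Yeast cells carrying a defined DNA-repair defect were exposed to test compounds. Growth inhibition was measured relative to vehicle-treated controls.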
Experiment [4] can be described thus: NCI Yeast Anticancer Drug Screen. Data for the cln2 rad14 strain (AID 165).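 Further: 0% = growth equal to vehicle treated cultures.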 Conditions: S. cerevisiae cln2 rad14 strain, at 50.0 µM, stronger effect = higher value. The procedure, abridged:
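Growth inhibition, relative to vehicle-treated controls, is the read-out. The test organism is a yeast strain with defined genetic alterations, cln2 rad14.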

Experiment [5] is described as follows: NCI Yeast Anticancer Drug Screen. Data for the bub3 strain (AID 167). The conditions noted are these: S. cerevisiae bub3 mutant strain, at 50.0 µM, stronger effect = higher value. The procedure, abridged:
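Part of a panel of yeast mutants defective in DNA damage repair or cell cycle regulation. Each strain is grown with compound, and inhibition is calculated relative to solvent-treated cultures.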

A short description of experiment [6]: NCI Yeast Anticancer Drug Screen. Data for the mlh1 rad18 strain (AID 175). Conditions: S. cerevisiae mlh1 rad18 strain growth inhibition; at 50.0 µM; stronger effect = higher value. The method, boiled down:
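Cells of a genetically altered yeast strain, deficient in DNA damage repair, were treated with compound. Their growth was then compared with that of vehicle-treated cultures to give inhibition.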

About 79,000 compounds went through this panel and 15% of them were active in at least one assay; those are over-represented in the sample as a whole. A number with no mark means an inactive call. Calls of active or inactive are those of the source. No stated cut-off is given here; in the data, active means growth inhibition above about 70%; inactive means the rest.

Regarding `CC(=O)Nc1ccc(/C=N\N=C\c2ccc(NC(C)=O)cc2)cc1`, the growth inhibition in experiment [1] was 1.95%; in experiment [2] it was 13.7%; in experiment [3] it was 28.4%; in experiment [4], -4.6%; in experiment [5], 29.9%; in experiment [6], 28.6%.

`O=C1CCCCc2cccc(O)c21`: the growth inhibition in experiment [1] is 2%; in experiment [2] it was -3.85%; in experiment [3], -1.95%; in experiment [4] it was 24.3%; in experiment [5] it was 2.4%; in experiment [6], 2.1%.

In the case of `CCN(CC)Cc1cc(Nc2cc(C)nc(/N=C(\N)Nc3cc(Cl)cc(Cl)c3)n2)ccc1O`, the growth inhibition in experiment [1] is 95.2% (active); in experiment [2], 69.2%; in experiment [3], 97.2% (active); in experiment [4], 10.2%; in experiment [5], 7.95%; in experiment [6], 91.1% (active).

Regarding `O=C(Nc1cccc2c1[nH]c1c(-c3ccccc3)nccc12)c1ccccc1[N+](=O)[O-]`, the growth inhibition was 58.1% in experiment [1]; 45.1% in experiment [2]; 49.2% in experiment [3]; 23.2% in experiment [4]; 42.6% in experiment [5]; 51.5% in experiment [6].

For the compound `CC(=O)Nc1cc(C)c(C)cc1[N+](=O)[O-]`, the growth inhibition in experiment [1] was -2.5%; in experiment [2], -16.6%; in experiment [3], -9.45%; in experiment [4], 3.3%; in experiment [5] it was -27.1%; in experiment [6], -11.7%.

With `Cc1c[n+]([O-])n(-c2ccccc2)n1`, the growth inhibition in experiment [1] was 4.65%; in experiment [2] it was -4.9%; in experiment [3], 0.7%; in experiment [4], -38.7%; in experiment [5], 11.6%; in experiment [6] it was -4.8%.

`CCOC(=O)N1c2ccccc2SC1C#N` (stereo not given): the growth inhibition was 63.1% in experiment [1]; 40.1% in experiment [2]; 37.4% in experiment [3]; 1.85% in experiment [4]; 25.1% in experiment [5]; 27.4% in experiment [6].

Turning to `CC(C)CC1NC(=O)CCC(NC(=O)C(Cc2ccc(O)cc2)NC(=O)OCc2ccccc2)C(=O)NC(Cc2ccccc2)C(=O)NC(Cc2ccccc2)NC1=O` (stereo not given), the growth inhibition was -24.9% in experiment [1]; -21.6% in experiment [2]; -24% in experiment [3]; 8.6% in experiment [4]; -7.55% in experiment [5]; -18% in experiment [6].

On to `CC(=O)c1ccc2ccc3ccccc3c2c1O`, for which the growth inhibition in experiment [1] is -3.85%; in experiment [2], -8.75%; in experiment [3], -14.3%; in experiment [4] it was -30.6%; in experiment [5], -8.4%; in experiment [6], 5.25%.

With `O=C1OC(C(O)CO)C(C(O)CO)OC1=O` (stereo not given), the growth inhibition is -9.3% in experiment [1]; -15.6% in experiment [2]; -39.5% in experiment [3]; -7.35% in experiment [4]; -12.3% in experiment [5]; 1.6% in experiment [6].

Turning to `COc1ccc(N=Nc2ccccc2)cc1`, the growth inhibition is 3% in experiment [1]; 3.8% in experiment [2]; -5.6% in experiment [3]; -10.6% in experiment [4]; -11.8% in experiment [5]; -4.95% in experiment [6].

For `OCc1ccccc1C(c1ccc(O)cc1)c1ccc(O)cc1`, the growth inhibition in experiment [1] was 26.3%; in experiment [2] it was -7.9%; in experiment [3] it was 28.9%; in experiment [4] it was 18%; in experiment [5], 12.7%; in experiment [6], 5.15%.

As for `CC1OC(OC2C(OC(=O)[C@@H]3CC(C)(C)C[C@H]4C5=CC[C@@H]6[C@@]7(C)C[C@H](O)[C@H](OC8OC(CO)C(O)C(O)C8O)[C@@](C)(CO)[C@@H]7[C@H](O)C[C@@]6(C)[C@]5(C)CC[C@@]34C)OCC(O)C2O)C(O)C(O)C1O` (stereo not given in full), the growth inhibition in experiment [1] is -22.4%; in experiment [2], -20.7%; in experiment [3], -18.1%; in experiment [4] it was -14.2%; in experiment [5] it was -1.8%; in experiment [6] it was -64.4%.

`Clc1ccc(C(=C=C(c2ccccc2)c2ccccc2)c2ccc(Cl)cc2)cc1`: the growth inhibition in experiment [1] is 33.7%; in experiment [2], 13.8%; in experiment [3], -4.4%; in experiment [4], 20.7%; in experiment [5], 5.55%; in experiment [6], 25.9%.

As for `CC(=O)Nc1nc(NC(C)=O)c2[nH]c(CO)nc2n1`, the growth inhibition in experiment [1] was -4.2%; in experiment [2] it was -10.4%; in experiment [3], -11.8%; in experiment [4], -33.6%; in experiment [5] it was -61.3%; in experiment [6], -11.7%.

Regarding `O=C(OCc1ccccc1CN1CCCCC1)c1ccc([N+](=O)[O-])cc1Cl`, the growth inhibition in experiment [1] was -7.4%; in experiment [2], -6.45%; in experiment [3], 0.85%; in experiment [4], -34.9%; in experiment [5] it was -2.6%; in experiment [6], -29.7%.

For `Nc1nc2nsnc2nc1N`, the growth inhibition in experiment [1] is 1.9%; in experiment [2], 12.3%; in experiment [3] it was 13.6%; in experiment [4] it was -57.9%; in experiment [5], 1.2%; in experiment [6], 23.9%.

As to `O=C(O)C(c1cccs1)C1(O)CCCCC1` (stereo not given), the growth inhibition is -0.75% in experiment [1]; -7.2% in experiment [2]; -2.25% in experiment [3]; -1.65% in experiment [4]; -2.5% in experiment [5]; -5.3% in experiment [6].

As to `Cc1nc2nn(C)cc2c(=O)n1/N=C/c1ccccc1`, the growth inhibition in experiment [1] was -18.8%; in experiment [2] it was -35.5%; in experiment [3], -50.1%; in experiment [4], -5.9%; in experiment [5], -4.15%; in experiment [6], -37.4%.

Take `CCN(CC)CCN(CC)CCN(CC)CC`: the growth inhibition was 6.7% in experiment [1]; 5.65% in experiment [2]; -1.75% in experiment [3]; 3.85% in experiment [4]; 4.1% in experiment [5]; -0.7% in experiment [6].
